Measurements reported in PubChem BioAssay (Tox21).
Records with an inconclusive call do not appear. A call without a number means that no potency is given here. A number with no mark means an inactive call. Activity calls are given as the source filed them. Calls come from the whole dose curve.

Biological target: Beta-2 adrenergic receptor (Homo sapiens) (UniProt P07550)
Assay: Adrenergic beta2 receptor (ADRB2) small molecule agonists, cell-based qHTS assay (AID 1963593);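 for activation: CHO cells stably overexpressing human ADRB2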
How it was run: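 CHO cells stably over-expressing ADRB2 were plated overnight at 37C, then dosed with compounds plus a stimulation mix containing 100uM IBMX and 25uM Ro-20-1724 for 0.5hr at room temperature. cAMP was measured by HTRF competition, 1hr.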
Potency is the fitted concentration of half-maximal effect.

Sequence of Beta-2 adrenergic receptor (Homo sapiens) (P07550 whole entry, looked up): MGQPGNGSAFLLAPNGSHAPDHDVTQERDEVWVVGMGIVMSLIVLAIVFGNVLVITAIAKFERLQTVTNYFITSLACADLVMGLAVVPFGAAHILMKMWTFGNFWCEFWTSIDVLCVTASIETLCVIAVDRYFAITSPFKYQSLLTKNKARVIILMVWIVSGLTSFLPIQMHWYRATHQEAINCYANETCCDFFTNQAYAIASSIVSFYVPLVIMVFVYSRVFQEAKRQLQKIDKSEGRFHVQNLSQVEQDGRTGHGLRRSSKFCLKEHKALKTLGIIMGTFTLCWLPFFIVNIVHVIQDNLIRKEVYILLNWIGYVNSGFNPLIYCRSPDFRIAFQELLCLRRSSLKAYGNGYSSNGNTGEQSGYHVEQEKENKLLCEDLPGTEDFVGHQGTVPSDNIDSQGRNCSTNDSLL

| Compound | activation | Potency |
| --- | --- | --- |
| CC(=O)OCC1=C(C(=O)O)N2C(=O)[C@@H](N)[C@H]2SC1 | 15.1% [at 19 µM] | – |
| CC[C@H](C)[C@H]1O[C@]2(C=C[C@@H]1C)C[C@@H]1C[C@@H](C/C=C(\C)[C@@H](O[C@H]3C[C@H](OC)[C@@H](O[C@H]4C[C@H](OC)[C@@H](O)[C@H](C)O4)[C@H](C)O3)[C@@H](C)/C=C/C=C3\CO[C@@H]4[C@H](O)C(C)=C[C@@H](C(=O)O1)[C@]34O)O2 | – | inactive |
| CC(O)C#N (stereo not given) | – | inactive |
| c1ccc2c(c1)[nH]c1cnccc12 | – | inactive |
| NC(=O)C(Cl)(Cl)Cl | – | inactive |
| O=C(O)c1cc(I)cc(I)c1I | – | inactive |
| COc1ccc(CN2CCNCC2)c(OC)c1OC | – | inactive |
| COCc1cnc(C2=NC(C)(C(C)C)C(=O)N2)c(C(=O)O)c1 (stereo not given) | – | inactive |
| ClC=C(Cl)Cl | – | inactive |
| NCCc1cc(O)c(O)cc1O | – | inactive |
| CC(C)[C@H](C(=O)OC(C#N)c1cccc(Oc2ccccc2)c1)c1ccc(OC(F)F)cc1 (stereo not given in full) | – | inactive |
| CCC1(CC)C(=O)N=C(O)NC1=O | – | inactive |
| O=S(=O)(Cl)c1ccccc1 | – | inactive |
| SCc1ccco1 | – | inactive |
| [CH3][Hg][Cl] | – | inactive |
| O=C(O)COc1ccc(Cl)cc1 | – | inactive |
| CCCCc1ccc(O)cc1 | – | inactive |
| CN=CNc1ccc(C)cc1C | – | inactive |
| COC(=O)N(C(=O)N1COC2(C(=O)OC)Cc3cc(Cl)ccc3C2=N1)c1ccc(OC(F)(F)F)cc1 (stereo not given) | – | inactive |
| C[C@@H]1CC2=CC(=O)CC[C@@H]2[C@H]2CC[C@@]3(C)[C@@H](CC[C@]3(C)O)[C@@H]21 | – | inactive |

| Compound | activation | Potency |
| --- | --- | --- |
| COc1nn(C(=O)NS(=O)(=O)c2ccccc2OC(F)(F)F)c(=O)n1C | – | inactive |
| CC(C)(C)NC[C@H](O)c1ccc(O)cc1Cl | – | 0.006 µM (active) |
| CN(C)CCc1c[nH]c2ccccc12 | – | inactive |
| C=CC(=O)OCC(COC(=O)C=C)(COC(=O)C=C)COC(=O)C=C | – | 24.3 µM (active) |
| CC(C)(C)N(NC(=O)c1ccc(Cl)cc1)C(=O)c1ccccc1 | – | inactive |
| Cn1sc(Cl)cc1=O | – | inactive |
| CC(Cl)CN(C)C (stereo not given) | – | inactive |
| c1ccc(OCC2CO2)cc1 (stereo not given) | – | inactive |
| CCCN1CCC[C@@H]2Cc3nc(N)ncc3C[C@H]21 | – | inactive |
| COc1ccc(C(=O)N2CCCC2=O)cc1 | – | inactive |
| CC(C)N(C(=O)SC/C(Cl)=C/Cl)C(C)C | – | inactive |
| BrCC(Br)C1CCC(Br)C(Br)C1 (stereo not given) | – | inactive |
| CCC1COC(Cn2cncn2)(c2ccc(Cl)cc2Cl)O1 (stereo not given) | – | inactive |
| CCCCCCCCCCCCN(C)C | – | inactive |
| CCCN(CCC)CCc1c[nH]c2ccccc12 | – | inactive |
| CCC#N | – | inactive |
| Clc1ccc(C(Cl)(Cl)Cl)cc1Cl | – | inactive |
| CC(Cc1ccccc1)N(C)Cc1ccco1 (stereo not given) | – | inactive |
| ClSC(Cl)(Cl)Cl | – | inactive |
| C[C@H]1[C@@H]2Cc3ccc(O)cc3[C@@]1(C)CCN2C | – | inactive |
